# According to the supplement of paper PMC10503962:
# Test system: Trichuris muris adult worms
# Assay: mean motility score (Paragon pixel variance) of adult worms (arbitrary units); higher = more motile worms, i.e. less anthelmintic effect; extreme values may be limits of the assay
# Settings: 100 µM; 24 h
# Summary of the method: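 Each drug was tested with three worms in three wells, run over three separate occasions and vehicle and positive controls included. The worms were single adult Trichuris muris from infected NOD SCID mice, held for 24 h at 37°C and 5% CO2 in 100 μL RPMI-1640 with antibiotics and drug at 100 μM (1% v/v DMSO) in 96-well plates. Motility score was derived by Paragon pixel-variance analysis of films from an automated phenotyping platform and averaged over replicate wells.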
row,SMILES,mean motility score
1,CN(C)CCCOc1nn(Cc2ccccc2)c2ccccc12.Cl [benzydamine hydrochloride],3530
2,CC(=O)c1c(C)c2cnc(Nc3ccc(N4CCNCC4)cn3)nc2n(C2CCCC2)c1=O [palbociclib],1970
3,C[C@@H]1[C@H](O)[C@@H](C)/C=C/C=C/C=C/C=C/C=C/C=C/C=C/[C@H](O[C@@H]2O[C@H](C)[C@@H](O)[C@H](N)[C@@H]2O)C[C@@H]2O[C@](O)(C[C@@H](O)C[C@@H](O)[C@H](O)CC[C@@H](O)C[C@@H](O)CC(=O)O[C@H]1C)C[C@H](O)[C@H]2C(=O)O [amphotericin B],656
4,OCCN1CCN(CCCN2c3ccccc3Sc3ccc(Cl)cc32)CC1 [perphenazine],175
5,O=C(O)CNC(=O)c1ccccc1I [iodohippurate],3580
6,CC(=O)O[C@]1(C(C)=O)CC[C@H]2[C@@H]3C=C(Cl)C4=CC(=O)CC[C@]4(C)[C@H]3CC[C@@]21C [chlormadinone acetate],2750
7,C[C@]12C=CC(=O)C=C1CC[C@@H]1[C@@H]2[C@@H](O)C[C@@]2(C)[C@H]1CC[C@]2(O)C(=O)CO [prednisolone],659
8,COc1ccc2c(c1)c(CC(=O)O)c(C)n2C(=O)c1ccc(Cl)cc1 [indomethacin],2460
9,CC12CC3CC(C)(C1)CC(N)(C3)C2.Cl [memantine hydrochloride],2620
10,Cc1cc(C(C)(C)C)cc(C)c1C=C1NCCN1 [xylometazoline],3760
